PubChem BioAssay (EPA / NIEHS)
The source made the active and inactive calls. Rule for the calls: active = hit-call score of the fitted dose curve at least 0.9, where 1 is the maximum; inactive = score below 0.9.

Columns and labels:
[1] = CEETOX_H295R_ESTRADIOL: CeeTox H295R High-throughput Steroidogenesis Assay for Estradiol (AID 2283440); conditions: actives raise or lower the signal;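 note: estradiol secreted into medium quantified by LC-MS/MS after dansyl derivatisation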
How it was run: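 Estradiol in spent medium measured by LC-MS/MS after dansyl chloride derivatisation. Forskolin-primed (10 uM, 48 h) human adrenal H295R cells received test chemical 48 h at 0.1% DMSO; concentrations lowered until MTT viability >/=70%.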

[2] = CEETOX_H295R_ESTRONE: CeeTox H295R High-throughput Steroidogenesis Assay for Estrone (AID 2283441); conditions: actives raise or lower the signal;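 note: estrone secreted into medium measured by LC-MS/MS after dansyl derivatization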;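 for AC50: human adrenal H295R cells prestimulated with forskolin for two days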
How it was run: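 Forskolin-stimulated H295R cells are treated 48 h with chemical, and estrone in the medium is measured by LC-MS/MS. Activity is fitted in both directions relative to DMSO controls, with chemicals diluted until MTT viability reaches at least 70%.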

[3] = CEETOX_H295R_PROG: CeeTox H295R High-throughput Steroidogenesis Assay for Progesterone (PROG) (AID 2283442); conditions: actives raise or lower the signal;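 for AC50: human H295R adrenal cells primed with 10 µM forskolin before dosing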
How it was run: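 Progesterone secreted by human H295R cells was measured by LC-MS/MS following 48 h chemical exposure at 0.1% DMSO, preceded by 48 h forskolin (10 uM) stimulation. Same-well MTT viability; cytotoxic concentrations diluted 10- or 100-fold and retested.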

[4] = CEETOX_H295R_TESTO: CeeTox H295R High-throughput Steroidogenesis Assay for Testosterone (TESTO) (AID 2283457); conditions: actives raise or lower the signal;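 for AC50: cells exposed to chemicals for 48 h before medium collection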
How it was run: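 Testosterone secreted into the medium over 48 h by H295R cells (maximum passage 10) was quantified by LC-MS/MS after MTBE extraction. Fitted in both directions against DMSO, with concentrations diluted until MTT viability was ≥70%.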

[5] = read-out: Tumor necrosis factor receptor superfamily member 6 (Homo sapiens) (UniProt P25445); test: LTEA_HepaRG_FAS: Life Technologies and Expression Analysis (LTEA) Assay for Fas cell surface death receptor (FAS) using HepaRG (AID 2283447); conditions: mRNA level, 48 h; actives raise or lower the signal
How it was run: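 Differentiated HepaRG cells in serum-free induction medium were exposed 48 h to 8 half-log concentrations up to 100 uM in 0.5% DMSO, in duplicate. FAS mRNA was measured by qRT-PCR normalised to ACTB, GAPDH and POLR2A; bidirectional fit versus DMSO.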

[6] = read-out: Fatty acid synthase (Homo sapiens) (UniProt P49327); test: LTEA_HepaRG_FASN: Life Technologies and Expression Analysis (LTEA) Assay for Fatty Acid Synthase (FASN) using HepaRG (AID 2283448); conditions: mRNA level, 48 h; actives raise or lower the signal
How it was run: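 HepaRG, 48 h exposure, 8-pt half-log series top 100 uM, 0.5% DMSO vehicle, duplicates. Readout: FASN transcript by Fluidigm qRT-PCR; housekeeping-normalized; bidirectional curve fit vs DMSO baseline.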

[7] = read-out: Cyclin D2 (CCND2), CCND2 (gene 894); test: LTEA_HepaRG_CCND2: Life Technologies and Expression Analysis (LTEA) Assay for Cyclin D2 (CCND2) using HepaRG (AID 2283449); conditions: mRNA level, 48 h; actives raise or lower the signal;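 note: CCND2 transcript measured by TaqMan qRT-PCR and normalised to three housekeeping genes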
How it was run: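 HepaRG, 48 h dosing, 8-pt half-log curve from 100 uM, 0.5% DMSO; duplicate wells. Readout: CCND2 transcript by microfluidic qRT-PCR, housekeeping-normalised; bidirectional fit vs DMSO baseline.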

[8] = read-out: Cyclin Dependent Kinase Inhibitor 1A (CDKN1A), CDKN1A (gene 1026); test: LTEA_HepaRG_CDKN1A: Life Technologies and Expression Analysis (LTEA) Assay for Cyclin Dependent Kinase Inhibitor 1A (CDKN1A) using HepaRG (AID 2283450); conditions: mRNA level, 48 h; actives raise or lower the signal
How it was run: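 Expression quantified by Fluidigm qRT-PCR with ACTB, GAPDH and POLR2A normalization, fitted bidirectionally against 0.5% DMSO. Cells: HepaRG, plated 48 h then treated 48 h in serum-free induction medium, top concentration 100 uM with half-log dilutions.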

[9] = read-out: Cyclin D1 (CCND1), CCND1 (gene 595); test: LTEA_HepaRG_CCND1: Life Technologies and Expression Analysis (LTEA) Assay for Cyclin D1 (CCND1) using HepaRG (AID 2283451); conditions: mRNA level, 48 h; actives raise or lower the signal
How it was run: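 Expression of CCND1 was quantified by qRT-PCR on Fluidigm arrays using ACTB, GAPDH and POLR2A as reference genes. HepaRG cultures, plated 48 h beforehand, were dosed for 48 h at up to 100 uM (half-log, 8 points) in 0.5% DMSO.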

[10] = read-out: catalase (CAT), CAT (gene 847); test: LTEA_HepaRG_CAT: Life Technologies and Expression Analysis (LTEA) Assay for catalase (CAT) using HepaRG (AID 2283452); conditions: mRNA level, 48 h; actives raise or lower the signal
How it was run: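 HepaRG cells in serum-free induction medium, 0.5% DMSO vehicle, exposed 48 h in duplicate over 8 half-log concentrations from 100 uM. CAT mRNA measured by qRT-PCR, normalized to ACTB, GAPDH, POLR2A; bidirectional fit versus DMSO.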

[11] = read-out: flavin-containing dimethylaniline monooxygenases 3 (FMO3), FMO3 (gene 2328); test: LTEA_HepaRG_FMO3: Life Technologies and Expression Analysis (LTEA) Assay for flavin-containing dimethylaniline monooxygenases 3 (FMO3) using HepaRG (AID 2283453); conditions: mRNA level, 48 h; actives raise or lower the signal
How it was run: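 Eight-point concentration-response in serum-free HepaRG cultures (top 100 uM, 0.5% DMSO, 48 h). Read-out: FMO3 mRNA level normalized to three endogenous control genes, fitted bidirectionally versus vehicle.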

[12] = read-out: Cytochrome P450 (CYP1A1), CYP1A1 (gene 1543); test: LTEA_HepaRG_CYP1A1: Life Technologies and Expression Analysis (LTEA) Assay for Cytochrome P450 (CYP1A1) using HepaRG (AID 2283454); conditions: mRNA level, 48 h; actives raise or lower the signal
How it was run: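 CYP1A1 transcript levels measured by Fluidigm qRT-PCR against three housekeeping genes, 48 h after chemical dosing of human HepaRG cells (highest concentration 100 uM, half-log steps, 0.5% DMSO vehicle). Gain or loss of signal fitted relative to DMSO.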

[13] = read-out: CFLAR gene, CFLAR (gene 8837); test: LTEA_HepaRG_CFLAR: Life Technologies and Expression Analysis (LTEA) Assay for CFLAR gene using HepaRG (AID 2283455); conditions: mRNA level, 48 h; actives raise or lower the signal
How it was run: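 qRT-PCR read-out (Fluidigm/TaqMan) of CFLAR mRNA, normalized to three housekeeping genes, in differentiated human HepaRG cells after 48 h chemical exposure; 8-point half-log series from 100 uM in 0.5% DMSO; bidirectional curve fitting versus DMSO.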

[14] = read-out: Forkhead box O1 (FOXO1), FOXO1 (gene 2308); test: LTEA_HepaRG_FOXO1: Life Technologies and Expression Analysis (LTEA) Assay for Forkhead box O1 (FOXO1) using HepaRG (AID 2283456); conditions: mRNA level, 48 h; actives raise or lower the signal
How it was run: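 HepaRG, 48 h exposure, 8-pt half-log series from 100 uM in 0.5% DMSO, duplicates; Fluidigm qRT-PCR mRNA, housekeeping-normalised; bidirectional fit vs DMSO baseline.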

[15] = read-out: growth arrest and DNA damage 45 (GADD45A), GADD45A (gene 1647); test: LTEA_HepaRG_GADD45A: Life Technologies and Expression Analysis (LTEA) Assay for growth arrest and DNA damage 45 (GADD45A) using HepaRG (AID 2283458); conditions: mRNA level, 48 h; actives raise or lower the signal
How it was run: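 HepaRG, 48 h exposure, 8 conc. (top 100 uM, half-log steps), 0.5% DMSO vehicle, duplicates. Read-out: qRT-PCR mRNA level, housekeeping-normalized (ACTB/GAPDH/POLR2A). Curves fit bidirectionally vs DMSO baseline.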

[16] = read-out: Forkhead box O3 (FOXO3), FOXO3 (gene 2309); test: LTEA_HepaRG_FOXO3: Life Technologies and Expression Analysis (LTEA) Assay for Forkhead box O3 (FOXO3) using HepaRG (AID 2283459); conditions: mRNA level, 48 h; actives raise or lower the signal
How it was run: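 qRT-PCR readout of FOXO3 transcript, normalized to three housekeeping genes (ACTB, GAPDH, POLR2A); gain or loss fitted against 0.5% DMSO vehicle. HepaRG cells, 48 h chemical exposure, 8-point half-log series, top 100 uM.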

[17] = read-out: ABC Transporter (ABCB1), ABCB1 (gene 5243); test: LTEA_HepaRG_ABCB1: Life Technologies and Expression Analysis (LTEA) Assay for ABC Transporter (ABCB1) using HepaRG (AID 2283460); conditions: mRNA level, 48 h; actives raise or lower the signal
How it was run: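 HepaRG, 48 h exposure, 8-pt half-log series from 100 uM, 0.5% DMSO vehicle, duplicates. Readout: ABCB1 transcript by Fluidigm TaqMan qRT-PCR, housekeeping-normalized; bidirectional curve fit vs DMSO baseline.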

[18] = read-out: growth arrest and DNA damage 45 (GADD45B), GADD45B (gene 4616); test: LTEA_HepaRG_GADD45B: Life Technologies and Expression Analysis (LTEA) Assay for growth arrest and DNA damage 45 (GADD45B) using HepaRG (AID 2283461); conditions: mRNA level, 48 h; actives raise or lower the signal
How it was run: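 Transcript level quantified by Fluidigm TaqMan qRT-PCR with three housekeeping genes for normalization, analyzed for up- or down-regulation against 0.5% DMSO. HepaRG cultures dosed 48 h at eight half-log concentrations up to 100 uM, duplicates.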

[19] = read-out: ABC Transporter (ABCC3), ABCC3 (gene 8714); test: LTEA_HepaRG_ABCC3: Life Technologies and Expression Analysis (LTEA) Assay for ABC Transporter (ABCC3) using HepaRG (AID 2283462); conditions: mRNA level, 48 h; actives raise or lower the signal
How it was run: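 Transcript level by TaqMan qRT-PCR, normalised to three housekeeping genes, fitted in both directions relative to vehicle. Chemicals tested in duplicate at eight half-log concentrations up to 100 uM for 48 h on HepaRG cells (0.5% DMSO).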

[20] = read-out: ABC Transporter (ABCB11), ABCB11 (gene 8647); test: LTEA_HepaRG_ABCB11: Life Technologies and Expression Analysis (LTEA) Assay for ABC Transporter (ABCB11) using HepaRG (AID 2283463); conditions: mRNA level, 48 h; actives raise or lower the signal
How it was run: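 HepaRG, 48 h exposure, 8-pt half-log CRC top 100 uM, 0.5% DMSO vehicle, duplicates. Readout: TaqMan qRT-PCR of ABCB11 mRNA, housekeeping-normalized (ACTB/GAPDH/POLR2A). Bidirectional fit vs DMSO baseline.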

Measured: AC50

Fatty acid synthase (Homo sapiens), sequence (P49327 whole entry, looked up): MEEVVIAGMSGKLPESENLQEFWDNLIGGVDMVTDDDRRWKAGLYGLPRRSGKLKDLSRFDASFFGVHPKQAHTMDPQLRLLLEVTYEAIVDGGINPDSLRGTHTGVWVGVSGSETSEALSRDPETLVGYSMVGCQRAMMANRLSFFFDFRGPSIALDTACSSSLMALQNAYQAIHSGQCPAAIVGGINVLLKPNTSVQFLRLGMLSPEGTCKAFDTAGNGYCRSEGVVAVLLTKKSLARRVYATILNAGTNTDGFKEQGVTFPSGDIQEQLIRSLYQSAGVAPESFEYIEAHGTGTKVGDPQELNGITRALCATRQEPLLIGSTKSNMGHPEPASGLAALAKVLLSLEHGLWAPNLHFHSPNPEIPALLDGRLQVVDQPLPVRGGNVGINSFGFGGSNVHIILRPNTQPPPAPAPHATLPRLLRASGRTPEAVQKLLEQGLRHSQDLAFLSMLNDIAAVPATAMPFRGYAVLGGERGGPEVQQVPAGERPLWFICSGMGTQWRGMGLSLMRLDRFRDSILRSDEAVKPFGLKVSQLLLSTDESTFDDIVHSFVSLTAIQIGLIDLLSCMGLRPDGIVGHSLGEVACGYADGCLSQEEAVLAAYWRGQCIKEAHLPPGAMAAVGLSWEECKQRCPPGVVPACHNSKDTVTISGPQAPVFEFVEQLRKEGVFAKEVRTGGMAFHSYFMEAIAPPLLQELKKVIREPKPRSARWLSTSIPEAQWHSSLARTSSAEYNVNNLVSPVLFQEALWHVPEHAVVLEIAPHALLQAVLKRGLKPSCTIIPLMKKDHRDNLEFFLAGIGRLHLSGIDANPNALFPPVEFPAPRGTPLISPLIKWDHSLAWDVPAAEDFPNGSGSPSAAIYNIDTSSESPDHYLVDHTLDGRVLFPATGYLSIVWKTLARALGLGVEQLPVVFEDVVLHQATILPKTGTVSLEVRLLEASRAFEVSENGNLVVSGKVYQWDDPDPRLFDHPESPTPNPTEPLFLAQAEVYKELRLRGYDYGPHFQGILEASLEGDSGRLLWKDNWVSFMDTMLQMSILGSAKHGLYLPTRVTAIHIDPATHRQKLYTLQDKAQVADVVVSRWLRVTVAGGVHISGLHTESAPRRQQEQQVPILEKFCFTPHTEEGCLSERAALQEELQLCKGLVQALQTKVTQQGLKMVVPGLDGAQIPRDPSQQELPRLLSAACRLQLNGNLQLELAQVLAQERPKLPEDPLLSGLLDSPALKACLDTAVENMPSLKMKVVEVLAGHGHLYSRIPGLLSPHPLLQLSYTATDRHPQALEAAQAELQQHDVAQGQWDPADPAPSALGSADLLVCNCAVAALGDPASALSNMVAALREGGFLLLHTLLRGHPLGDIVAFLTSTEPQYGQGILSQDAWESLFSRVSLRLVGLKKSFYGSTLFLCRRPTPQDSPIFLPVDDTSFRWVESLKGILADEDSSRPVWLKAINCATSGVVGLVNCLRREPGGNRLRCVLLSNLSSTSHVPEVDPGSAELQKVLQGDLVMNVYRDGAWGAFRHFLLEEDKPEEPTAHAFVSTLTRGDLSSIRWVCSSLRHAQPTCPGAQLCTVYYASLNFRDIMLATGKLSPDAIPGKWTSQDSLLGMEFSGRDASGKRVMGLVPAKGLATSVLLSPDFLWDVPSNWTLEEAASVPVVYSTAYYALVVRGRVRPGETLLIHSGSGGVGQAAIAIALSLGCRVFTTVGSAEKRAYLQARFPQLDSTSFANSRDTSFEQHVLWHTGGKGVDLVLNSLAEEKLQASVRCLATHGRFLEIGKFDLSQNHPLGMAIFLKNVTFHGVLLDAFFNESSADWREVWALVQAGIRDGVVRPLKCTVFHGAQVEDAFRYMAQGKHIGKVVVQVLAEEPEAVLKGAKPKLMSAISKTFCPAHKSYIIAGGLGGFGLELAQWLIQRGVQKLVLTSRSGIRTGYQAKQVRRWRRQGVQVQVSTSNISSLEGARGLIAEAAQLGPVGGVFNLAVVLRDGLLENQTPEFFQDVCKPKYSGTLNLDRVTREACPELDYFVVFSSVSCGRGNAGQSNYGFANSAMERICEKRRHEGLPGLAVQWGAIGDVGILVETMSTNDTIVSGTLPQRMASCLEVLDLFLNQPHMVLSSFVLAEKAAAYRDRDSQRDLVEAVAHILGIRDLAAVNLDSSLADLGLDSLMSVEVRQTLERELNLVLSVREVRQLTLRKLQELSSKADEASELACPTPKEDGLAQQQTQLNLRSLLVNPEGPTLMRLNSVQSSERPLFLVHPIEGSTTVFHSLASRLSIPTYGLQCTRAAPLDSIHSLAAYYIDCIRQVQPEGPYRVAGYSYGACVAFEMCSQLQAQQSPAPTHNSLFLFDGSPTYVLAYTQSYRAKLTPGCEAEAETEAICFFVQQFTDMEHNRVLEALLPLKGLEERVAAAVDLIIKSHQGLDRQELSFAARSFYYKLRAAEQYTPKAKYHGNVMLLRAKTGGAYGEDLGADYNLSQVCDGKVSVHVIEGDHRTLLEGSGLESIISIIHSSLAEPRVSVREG

c1ccc(CCCc2ccccn2)cc1
inactive: [1] | [2]
active: [3] 50 µM

Nc1ccc(F)c([N+](=O)[O-])c1
inactive: [1] | [2]
active: [3] 50 µM

CC1(C)[C@H](C(=O)OCc2cccc(Oc3ccccc3)c2)[C@@H]1C=C(Cl)Cl
inactive: [3] | [4]

C#C[C@]1(O)CC[C@H]2[C@@H]3CCC4=Cc5oncc5C[C@]4(C)[C@H]3CC[C@@]21C
active: [1] 5.57 µM | [2] 3.42 µM | [3] 0.225 µM

O=c1cc(-c2ccccc2)oc2cc(O)cc(O)c12
active: [3] 16.1 µM | [4] 5.61 µM

O=C(O)C[C@H](O)C[C@H](O)/C=C/c1c(C2CC2)nc2ccccc2c1-c1ccc(F)cc1
active: [3] 0.0233 µM | [4] 0.0871 µM

Cc1ccc2n[nH]nc2c1
inactive: [1] | [2] | [3]

CC1COc2ccccc2N1C(=O)C(Cl)Cl (configuration not stated)
inactive: [1] | [2] | [3]

CC(C)c1cccc(O)c1
inactive: [1] | [2] | [3]

NC(=O)Nc1ccc(Cl)cc1
inactive: [1] | [2] | [3]

Cc1cccc(C)c1C
inactive: [3]

Nc1cc([N+](=O)[O-])ccc1Cl
inactive: [3] | [4]

O=C(O)c1ccc([N+](=O)[O-])cc1
not listed: [1] | [2] | [4]
inactive: all other assays above

C=CC(C)(C)O
inactive: [1] | [2] | [3] | [4]

C=CCOc1nc(OCC=C)nc(OCC=C)n1
active: [3] 50 µM

CSc1nc(NC2CC2)nc(NC(C)(C)C)n1
inactive: [3]

COc1cc2ncnc(Nc3cccc(Cl)c3)c2cc1OC
inactive: [1] | [2] | [3] | [4]
